Experimental findings from the supplement of paper PMC7366291 are described below.

Counter-ions that a name gives are not always drawn. ± gives the standard deviation or the standard deviation of the averaged measurements.

Common to all, as to settings: 25 µM; exposure: 24-48 hpf
The test system of assay [1] is Danio rerio Tg(wt1b:EGFP) embryo, pronephros. Kind of assay: glomerular separation, fold change vs DMSO control; higher = glomeruli further apart (abnormal). The method in brief:
(§1)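 Using a Fiji macro, distances and angles were calculated from 16 reference points set by hand on maximum projections of pronephroi imaged dorsally (470 nm, 10 z-slices) in agarose-filled 96-well plates. The dechorionated Tg(wt1b:EGFP) zebrafish embryos had received 25 μM compound in 0.5% DMSO in HEPES-buffered E3 with 0.003% PTU from 24 to 48 hpf at 28.5°C. Values more than 2 SD from a feature's mean were excluded. Each feature appears as a fold change over the mean of DMSO-treated embryos from the same day.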

Assay [2] shares this test system. Put plainly: glomerular width (mean of left and right), fold change vs DMSO control; higher = wider glomerulus. The gist of the method: as §1
The test system is the same in assay [3]. Put plainly: fraction of imaged embryos annotated as normal kidney; higher = less nephrotoxic; extreme values may be limits of the assay. The method in brief: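 Dechorionated Tg(wt1b:EGFP) zebrafish embryos were incubated with 25 μM compound in 0.5% DMSO, 5 mM HEPES-buffered E3 and 0.003% PTU from 24 to 48 hpf at 28.5°C. Pronephroi were then imaged by widefield fluorescence, and the fraction of embryos per treatment assigned by hand to the normal-kidney category is given.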

Assay [4] shares this test system. Kind of assay: pronephric angle neck segment to proximal convoluted tubule (mean of left and right), fold change vs DMSO control; higher = larger pronephric angle. The gist of the method: as §1

Regarding `CCN(C(C)=O)c1cccc(-c2ccnc3c(C#N)cnn23)c1` [Zaleplon], in assay [1], the glomerular separation was found to be 0.976 ± 0.47. The glomerular width in assay [2] was 0.943 ± 0.034. Moreover, the “fraction of imaged embryos annotated as normal kidney” value (“fraction of imaged embryos annotated” for short) in assay [3] was 0.833. The “pronephric angle neck segment” value in assay [4] came out at 1.03 ± 0.027.

In turn, `CC(C)(N)Cc1ccccc1` [Phentermine hydrochloride] displayed a glomerular separation in assay [1] of 0.886 ± 0.21. Besides, in assay [2], the glomerular width was determined as 0.981 ± 0.035. The “fraction of imaged embryos annotated” value in assay [3] turned out to be 0.917. Moreover, the “pronephric angle neck segment” value in assay [4] came out at 0.979 ± 0.031.

On to `CC(C)C[C@H](CN)CC(=O)O` [Pregabalin], for which the glomerular separation in assay [1] was 1.1 ± 0.25. Also, the glomerular width in assay [2] turned out to be 0.9518 ± 0.0028. The “fraction of imaged embryos annotated” value in assay [3] turned out to be 0.917. Further, in assay [4], the “pronephric angle neck segment” value stood at 1.03 ± 0.03.

`CCC1(C)CC(=O)NC(=O)C1` [Bemegride] showed a glomerular separation in assay [1] of 0.891 ± 0.28. In assay [2], this compound showed a glomerular width of 0.997 ± 0.013. Besides, the “fraction of imaged embryos annotated” value in assay [3] was determined as 0.75. For the same compound, the “pronephric angle neck segment” value in assay [4] was 0.968 ± 0.027.

The compound `CCC(C)C1O[C@]2(C=C[C@@H]1C)C[C@@H]1CC(C/C=C(\C)[C@@H](OC3C[C@H](OC)[C@@H](OC4C[C@H](OC)[C@@H](O)[C@H](C)O4)[C@H](C)O3)[C@@H](C)/C=C/C=C3\COC4[C@H](O)C(C)=CC(C(=O)O1)[C@]34O)O2` (stereo not given in full) [Avermectin B1a] came in with a glomerular separation in assay [1] of 2.03 ± 1.1. Also, the glomerular width in assay [2] is 0.898 ± 0.044. Besides, the “fraction of imaged embryos annotated” value in assay [3] is 0.583. Moreover, in assay [4], the “pronephric angle neck segment” value turned out to be 1.14 ± 0.069.

As to `CNC(C)(C)Cc1ccccc1` [Mephentermine hemisulfate], the glomerular separation in assay [1] was found to be 0.946 ± 0.41. Also, the glomerular width in assay [2] amounted to 1.08 ± 0.036. In addition, the “fraction of imaged embryos annotated” value in assay [3] was determined as 1. Besides, the “pronephric angle neck segment” value in assay [4] came to 0.991 ± 0.081.

`C[C@@H]1CC[C@H]2[C@@H](C)C(=O)O[C@@H]3O[C@@]4(C)CC[C@@H]1[C@]32OO4` [Artemisinin] came in with a glomerular separation in assay [1] of 0.996 ± 0.38. In assay [2], this compound showed a glomerular width of 0.9517 ± 0.0011. Besides, the “fraction of imaged embryos annotated” value in assay [3] turned out to be 1. For the same compound, in assay [4], the “pronephric angle neck segment” value worked out at 1.05 ± 0.054.

The compound `C[C@@]12N[C@@H](Cc3ccccc31)c1ccccc12` [(-)-MK 801 hydrogen maleate] came in with a glomerular separation in assay [1] of 1.02 ± 0.29. The compound also showed a glomerular width in assay [2] of 1.034 ± 0.0098. Besides, the “fraction of imaged embryos annotated” value in assay [3] was determined as 1. For the same compound, the “pronephric angle neck segment” value in assay [4] worked out at 1.02 ± 0.069.

The compound `C[C@@H]1CN([C@H]2CC[C@](C#N)(c3ccc(F)cc3)CC2)CC[C@]1(C(=O)O)c1ccccc1` [Levocabastine hydrochloride] gave a glomerular separation in assay [1] of 1.19 ± 0.32. Also, the glomerular width in assay [2] came out at 1.06 ± 0.034. Further, the “fraction of imaged embryos annotated” value in assay [3] came out at 0.917. The “pronephric angle neck segment” value in assay [4] is 0.959 ± 0.011.

For the compound `CCOC(=O)c1cncn1[C@H](C)c1ccccc1` [Etomidate], in assay [1], the glomerular separation amounted to 0.978 ± 0.27. The compound further yielded a glomerular width in assay [2] of 0.949 ± 0.067. In addition, the “fraction of imaged embryos annotated” value in assay [3] amounted to 0.833. Besides, in assay [4], the “pronephric angle neck segment” value is 1.03 ± 0.011.

`CCC1(CC)C(=O)C=CNC1=O` [Pyrithyldione] came in with a glomerular separation in assay [1] of 0.785 ± 0.31. The compound further yielded a glomerular width in assay [2] of 1.034 ± 0.0093. Further, the “fraction of imaged embryos annotated” value in assay [3] came out at 0.727. In addition, the “pronephric angle neck segment” value in assay [4] came out at 0.9934 ± 0.0041.

On to `CC(=O)OCC(=O)[C@H]1CC[C@H]2[C@@H]3CC[C@H]4C[C@H](O)CC[C@]4(C)[C@H]3C(=O)C[C@]12C` [Alfadolone acetate], for which the glomerular separation in assay [1] is 1.22 ± 0.64. Also, the glomerular width in assay [2] is 0.942 ± 0.057. The “fraction of imaged embryos annotated” value in assay [3] was determined as 0.75. For the same compound, the “pronephric angle neck segment” value in assay [4] was found to be 1 ± 0.018.

For the compound `CCN[C@@H](C)Cc1cccc(C(F)(F)F)c1` [Dexfenfluramine hydrochloride], the glomerular separation in assay [1] was determined as 0.736 ± 0.23. In assay [2], this compound showed a glomerular width of 1.04 ± 0.037. For the same compound, the “fraction of imaged embryos annotated” value in assay [3] was determined as 0.917. Moreover, the “pronephric angle neck segment” value in assay [4] was 1.01 ± 0.03.

The compound `CN(C)C(=O)Oc1cc(OC(=O)N(C)C)cc(C(O)CNC(C)(C)C)c1` (stereo not given) [Bambuterol hydrochloride] displayed a glomerular separation in assay [1] of 0.925 ± 0.31. For the same compound, the glomerular width in assay [2] worked out at 0.915 ± 0.035. Moreover, in assay [3], the “fraction of imaged embryos annotated” value was determined as 1. Further, the “pronephric angle neck segment” value in assay [4] amounted to 1.01 ± 0.021.

In assay [1], `C#C[C@]1(O)CC[C@H]2[C@@H]3CCC4=CC(=O)CCC4=C3C=C[C@@]21CC` [Gestrinone] registered a glomerular separation of 1.64 ± 0.91. This compound yielded a glomerular width in assay [2] of 1.119 ± 0.0059. Moreover, the “fraction of imaged embryos annotated” value in assay [3] amounted to 0.417. In addition, the “pronephric angle neck segment” value in assay [4] worked out at 1.03 ± 0.038.

`CO[C@]12C[C@@H](COC(=O)c3cncc(Br)c3)CN(C)[C@@H]1Cc1cn(C)c3cccc2c13` [Nicergoline]: in assay [1], the glomerular separation came to 1.02 ± 0.39. Moreover, the glomerular width in assay [2] was 1.02 ± 0.037. For the same compound, in assay [3], the “fraction of imaged embryos annotated” value turned out to be 1. Further, in assay [4], the “pronephric angle neck segment” value stood at 0.966 ± 0.028.

Regarding `C=C1C[C@@H]2[C@H](CC[C@]3(C)C(=O)CC[C@@H]23)[C@@]2(C)C=CC(=O)C=C12` [Exemestane], the glomerular separation in assay [1] is 0.893 ± 0.38. For the same compound, in assay [2], the glomerular width is 0.932 ± 0.065. Moreover, the “fraction of imaged embryos annotated” value in assay [3] was 0.727. The “pronephric angle neck segment” value in assay [4] was found to be 1.25 ± 0.036.

As to `CNCC(O)c1ccc(O)cc1` (racemic) [(+,-)-Synephrine], the glomerular separation in assay [1] stood at 1.01 ± 0.41. Moreover, the glomerular width in assay [2] was 0.959 ± 0.015. Further, in assay [3], the “fraction of imaged embryos annotated” value came out at 0.833. For the same compound, the “pronephric angle neck segment” value in assay [4] stood at 1.017 ± 0.0012.

`C=C1CC[C@@]2(O)[C@H]3Cc4ccc(O)c5c4[C@@]2(CCN3CC2CC2)[C@H]1O5` [Nalmefene hydrochloride] yielded a glomerular separation in assay [1] of 0.938 ± 0.31. In assay [2], this compound had a glomerular width of 1.016 ± 0.01. Moreover, in assay [3], the “fraction of imaged embryos annotated” value was 0.75. Further, the “pronephric angle neck segment” value in assay [4] was determined as 1.007 ± 0.0021.

For `CC(C)N(CCC(C(N)=O)(c1ccccc1)c1ccccn1)C(C)C` (stereo not given) [Disopyramide], the glomerular separation in assay [1] was determined as 0.9 ± 0.32. The same compound yielded a glomerular width in assay [2] of 1.09 ± 0.086. For the same compound, the “fraction of imaged embryos annotated” value in assay [3] was found to be 0.667. Besides, in assay [4], the “pronephric angle neck segment” value was 1.05 ± 0.038.

As to `C[C@]12CC[C@H](O)C[C@@H]1CC[C@@H]1[C@@H]2CC[C@]2(C)C(=O)CC[C@@H]12` [Epiandrosterone], the glomerular separation in assay [1] was 1.72 ± 0.71. The compound further gave a glomerular width in assay [2] of 0.905 ± 0.061. Also, in assay [3], the “fraction of imaged embryos annotated” value stood at 0.417. Besides, the “pronephric angle neck segment” value in assay [4] was found to be 1.04 ± 0.022.

Take `C[C@H](N)[C@H](O)c1ccc(O)c(O)c1` [Levonordefrin]: in assay [1], the glomerular separation is 1.13 ± 0.33. In assay [2], this compound came in with a glomerular width of 1.04 ± 0.016. Besides, the “fraction of imaged embryos annotated” value in assay [3] is 0.667. The “pronephric angle neck segment” value in assay [4] came to 0.982 ± 0.012.

Regarding `CCCC(C)(COC(N)=O)COC(=O)NC(C)C` (stereo not given) [Carisoprodol], the glomerular separation in assay [1] was found to be 0.877 ± 0.24. The glomerular width in assay [2] is 1.14 ± 0.026. Further, the “fraction of imaged embryos annotated” value in assay [3] was 1. Also, in assay [4], the “pronephric angle neck segment” value is 0.938 ± 0.022.

Take `CC[C@@H](CO)NC(=O)[C@@H]1C=C2c3cccc4[nH]cc(c34)C[C@H]2N(C)C1` [Methylergometrine maleate]: the glomerular separation in assay [1] turned out to be 1.12 ± 0.46. This compound also came in with a glomerular width in assay [2] of 0.927 ± 0.056. The “fraction of imaged embryos annotated” value in assay [3] was determined as 0.909. Besides, the “pronephric angle neck segment” value in assay [4] worked out at 1.05 ± 0.031.

For `C[C@]12COC(=O)C[C@@H]1CC[C@@H]1[C@@H]2CC[C@@]2(C)[C@H]1CC[C@]2(C)O` [Oxandrolone], the glomerular separation in assay [1] was 0.832 ± 0.35. Further, the glomerular width in assay [2] was determined as 1.1 ± 0.05. The “fraction of imaged embryos annotated” value in assay [3] is 0.917. In addition, the “pronephric angle neck segment” value in assay [4] came out at 1.01 ± 0.036.
